The results in this text go back to PubChem BioAssay (Tox21).

Experiment [1] can be described thus: qHTS assay to identify small molecule agonists of the TGF-beta/Smad signaling pathway - cell viability counter screen (AID 1346829). Note: top concentration of the series differs between compounds; nearly all actives have a fitted effect of over 45% in size. The gist of the method: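 Tox21 qHTS format: SBE-bla HEK 293T cells treated with DMSO-dissolved compounds for 5 hr; CellTiter-Glo luminescence after 30 min at room temperature.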
(In general: Quantitative high-throughput screening tests each substance at several concentrations.)

Experiment [2] can be described thus: qHTS assay to identify small molecule agonists of the TGF-beta/Smad signaling pathway (AID 1346859; active = well fitted activation curve with a large enough effect in the signal ratio in the repeat runs, not every such curve was filed as active; the % refers to the signal ratio; note: series mostly up to about 77 µM). The gist of the method: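 Dual-wavelength fluorescence (460/530 nm emission) quantified beta-lactamase expression under the Smad binding element in HEK 293T cells following 5 hr compound treatment at 37 C.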
For experiment [3], the target named is Thyrotropin-releasing hormone receptor (Homo sapiens) (UniProt P34981). Description: qHTS assay to identify small molecule antagonists of the thyrotropin-releasing hormone receptor (TRHR) signaling pathway (AID 1346877; active = well fitted inhibition curve with a large enough effect in the repeat runs, not every such curve was filed as active; note: series mostly up to about 51 µM). The essentials: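 Cells (TRHR-HEK293) are plated and kept 18 h at 37 °C/5% CO2. A calcium-sensitive dye is added for 2 h, compound follows for 5 min at room temperature, and TRH is then given at 1 nM final.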
Thyrotropin-releasing hormone receptor (Homo sapiens), sequence (P34981 whole entry, looked up): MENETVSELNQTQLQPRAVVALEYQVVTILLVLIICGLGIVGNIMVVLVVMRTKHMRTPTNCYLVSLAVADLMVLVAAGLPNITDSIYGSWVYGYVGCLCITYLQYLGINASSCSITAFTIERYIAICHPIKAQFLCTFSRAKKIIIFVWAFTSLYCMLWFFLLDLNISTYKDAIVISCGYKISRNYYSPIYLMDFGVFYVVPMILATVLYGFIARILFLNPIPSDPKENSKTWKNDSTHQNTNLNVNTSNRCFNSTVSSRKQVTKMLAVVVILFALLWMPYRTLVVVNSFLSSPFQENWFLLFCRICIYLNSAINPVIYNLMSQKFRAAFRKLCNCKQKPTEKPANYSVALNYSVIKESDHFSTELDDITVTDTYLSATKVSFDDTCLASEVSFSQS

Experiment [4] has the same target. Description: qHTS assay to identify small molecule agonists of the thyrotropin-releasing hormone receptor (TRHR) signaling pathway (AID 1346891; calls by dose curve;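 note: HEK293 cells expressing TRHR with calcium dye readout; series mostly up to about 58 µM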). The gist of the method: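 Kinetic fluorescence (3 min, 1 s intervals) reported intracellular calcium after compound transfer onto TRHR-Hek293 cells pre-loaded with dye for 2 h at 37 °C.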
A short description of experiment [5]: Human pregnane X receptor (PXR) small molecule agonists, qHTS cell viability counter screen (AID 1346977). Note: nearly all actives have a fitted effect of over 50% in size. The gist of the method:
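HepG2 cells stably carrying the PXR-Luc reporter are cultured with 5% charcoal-stripped FBS and treated with compounds for 24hr. CellTiter-Fluor is added at 23hr and fluorescence is read after 1hr.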

A short description of experiment [6]: Caspase-3/7 induction in HepG2 cells by small molecules, qHTS assay (AID 1346978). Note: nearly all actives have a fitted effect of over 15% in size. The gist of the method: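 Wild-type HepG2 cells, 2,000/well, settled 5 hr at 37 C and 5% CO2, then compound-treated for 17 hr; caspase-3/7 activity read by luminescent Caspase-Glo 3/7 after 30 min at room temperature.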
A short description of experiment [7]: Caspase-3/7 induction in CHO-K1 cells by small molecules, qHTS assay (AID 1346980). Note: nearly all actives have a fitted effect of over 15% in size. The essentials: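 Wild-type CHO-K1 cells exposed to compounds for 17hr at 37 C, 5% CO2. Caspase-3/7 activity then measured by Caspase-Glo 3/7 luminescence after 30min at room temperature.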
Experiment [8] can be described thus: Caspase-3/7 induction in HepG2 cells by small molecules, qHTS cell viability counter screen (AID 1346981). Note: series mostly up to about 92 µM; nearly all actives have a fitted effect of over 30% in size. The gist of the method:
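Steps: seed 2,000 HepG2 cells per well; incubate 5 hr at 37 C; pin-add compounds in DMSO; incubate 16 hr; add CellTiter-Fluor; after 1 hr at 37 C and 5% CO2, read fluorescence.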

For experiment [9], the target named is Nuclear receptor subfamily 1 group I member 2 (Homo sapiens) (UniProt O75469). Description: Human pregnane X receptor (PXR) small molecule agonists, qHTS assay (AID 1346982). Note: nearly all actives have a fitted effect of over 35% in size. Note: potency is the fitted concentration of half-maximal effect. The gist of the method: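 Agonist mode qHTS: PXR-Luc HepG2 cells plated 5 hr before DMSO-dissolved compounds were pinned in, cultured 24 hr at 37 C, 5% CO2; ONE-Glo luminescence readout.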
Nuclear receptor subfamily 1 group I member 2 (Homo sapiens), sequence (O75469 whole entry, looked up): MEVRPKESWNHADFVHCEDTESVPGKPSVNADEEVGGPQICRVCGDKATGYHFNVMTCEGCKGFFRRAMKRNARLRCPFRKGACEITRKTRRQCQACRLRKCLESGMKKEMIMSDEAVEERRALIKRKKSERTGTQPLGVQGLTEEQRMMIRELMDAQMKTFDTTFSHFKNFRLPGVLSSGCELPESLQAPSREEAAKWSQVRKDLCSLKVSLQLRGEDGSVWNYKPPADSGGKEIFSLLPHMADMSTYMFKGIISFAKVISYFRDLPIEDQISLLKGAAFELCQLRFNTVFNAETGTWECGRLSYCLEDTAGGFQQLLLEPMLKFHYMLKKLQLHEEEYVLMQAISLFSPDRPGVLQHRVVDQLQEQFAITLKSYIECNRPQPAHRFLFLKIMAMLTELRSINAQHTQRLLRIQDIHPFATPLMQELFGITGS

Experiment [10] deals with Nuclear receptor subfamily 1 group I member 2 (Rattus norvegicus) (UniProt Q9R1A7). Description: Rat pregnane X receptor (rPXR) activation by small molecules, qHTS assay (AID 1346983). Note: nearly all actives have a fitted effect of over 20% in size. Conditions: rPXR luciferase reporter cells, One-Glo luminescence, 24 h; hits give high values. The gist of the method:
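Cell-based rPXR activation assay: rPXR cells, 2,000 per well, rested 5hr at 37 C, then exposed to compounds in DMSO for 24 hr at 37 C. Luciferase activity read by One-Glo luminescence after 30 min at room temperature.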

In experiment [11] the target is Nuclear receptor subfamily 1 group I member 2 (Homo sapiens) (UniProt O75469). Nature of the experiment: CYP3A4 induction through human pregnane X receptor (PXR) by small molecules, qHTS assay (AID 1346984). Note: nearly all actives have a fitted effect of over 40% in size. The gist of the method: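 Steps: seed DPX-2 cells, 5 hr at 37C; pin-transfer compounds; 24 hr at 37C; add Luciferin-IPA (3uM final), 3 hr at 37C; add One-Glo, 30 min RT; read luminescence.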

Experiment [12] deals with Cytochrome P450 2C19 (Homo sapiens) (UniProt P33261). Nature of the experiment: Cytochrome P450 Family 2 Subfamily C Member 19 (CYP2C19) small molecule antagonists: luciferase reporter qHTS assay (AID 1671197). Note: nearly all actives have a fitted effect of over 65% in size. Note: potency is the fitted concentration of half-maximal effect. The essentials: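 Relative luminescence units recorded 20 min after the detection reagent stopped a 1 h, 37C CYP2C19 reaction on proluciferin substrate, which was started by NADPH regeneration following 10 min room-temperature compound preincubation; ketoconazole positive control.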
Cytochrome P450 2C19 (Homo sapiens), sequence (P33261 whole entry, looked up): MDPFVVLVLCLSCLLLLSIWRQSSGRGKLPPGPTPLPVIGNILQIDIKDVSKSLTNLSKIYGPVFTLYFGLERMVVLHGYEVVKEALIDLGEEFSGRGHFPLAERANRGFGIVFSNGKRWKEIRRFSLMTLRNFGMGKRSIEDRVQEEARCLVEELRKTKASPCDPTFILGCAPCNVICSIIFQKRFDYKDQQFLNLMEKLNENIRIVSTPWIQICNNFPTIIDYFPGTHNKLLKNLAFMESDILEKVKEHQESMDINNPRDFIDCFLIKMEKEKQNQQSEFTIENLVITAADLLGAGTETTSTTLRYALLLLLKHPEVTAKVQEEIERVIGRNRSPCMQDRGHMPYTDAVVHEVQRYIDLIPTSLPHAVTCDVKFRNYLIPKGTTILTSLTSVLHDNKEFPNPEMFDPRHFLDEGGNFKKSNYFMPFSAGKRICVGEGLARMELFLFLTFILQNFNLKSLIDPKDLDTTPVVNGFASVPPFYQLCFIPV

Experiment [13] concerns the target Cytochrome P450 2C9 (Homo sapiens) (UniProt P11712). Description: Cytochrome P450 Family 2 Subfamily C Member 9 (CYP2C9) small molecule antagonists: luciferase reporter qHTS assay (AID 1671198). Note: nearly all actives have a fitted effect of over 50% in size. Note: potency is the fitted concentration of half-maximal effect. The essentials: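 P450-Glo proluciferin substrate with CYP2C9 enzyme; 10 min RT preincubation, then NADPH regeneration 1 h at 37C; luciferin detection reagent 20 min RT, luminescence in relative luminescence units.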

Experiment [14] has as its target Cytochrome P450 1A2 (Homo sapiens) (UniProt P05177). Nature of the experiment: Cytochrome P450 Family 1 Subfamily A Member 2 (CYP1A2) small molecule antagonists: luciferase reporter qHTS assay (AID 1671199). Note: nearly all actives have a fitted effect of over 50% in size. Note: potency is the fitted concentration of half-maximal effect. The gist of the method:
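Inhibition of CYP1A2 conversion of proluciferin to luciferin, detected by luminescence. Reaction run 1 h at room temperature with NADPH regeneration after brief compound preincubation.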

In experiment [15] the target is Voltage-gated inwardly rectifying potassium channel KCNH2 (Homo sapiens) (UniProt Q12809). Nature of the experiment: Human Ether-a-go-go-Related Gene (hERG) channel small molecule antagonists: fluorescence cell-based qHTS assay (AID 1671200).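 Note: hERG-expressing U2OS cells given a thallium stimulus after FluxOR II dye loading; series mostly up to about 77 µM; nearly all actives have a fitted effect of over 50% in size.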 The gist of the method:
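First, 1000 cells per well are seeded and cultured overnight at 37 C. Next, FluxOR II dye is loaded for 1 h at room temperature, protected from light. After 10 more minutes, stimulus is added and fluorescence is read.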

The target in experiment [16] is Cytochrome P450 3A4 (Homo sapiens) (UniProt P08684). Nature of the experiment: Cytochrome P450 Family 3 Subfamily A Member 4 (CYP3A4) small molecule antagonists: luciferase reporter qHTS assay (AID 1671201). Note: nearly all actives have a fitted effect of over 50% in size. Note: potency is the fitted concentration of half-maximal effect. The gist of the method:
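Enzyme and proluciferin substrate are mixed with test chemicals for 10 min, then NADPH regeneration system drives turnover for 1 h at room temperature. A detection reagent halts the reaction; luminescence after 20 min gives relative activity.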
(A reporter such as luciferase makes a cellular process visible.)

Experiment [17] is described as follows: Caspase-3/7 induction in CHO-K1 cells by small molecules, qHTS cell viability counter screen (AID 1346979). Note: nearly all actives have a fitted effect of over 35% in size. The gist of the method:
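Seeding: 1,500 CHO-K1 cells/well. Rest: 5hr, 37C. Treatment: compounds in DMSO, 16hr. Read: CellTiter-Fluor, 1hr, fluorescence.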

Experiment [18] concerns the target Cytochrome P450 2D6 (Homo sapiens) (UniProt P10635). Nature of the experiment: Cytochrome P450 Family 2 Subfamily D Member 6 (CYP2D6) small molecule antagonists: luciferase reporter qHTS assay (AID 1671196). Note: nearly all actives have a fitted effect of over 50% in size. Note: potency is the fitted concentration of half-maximal effect. The essentials:
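P450-Glo format: CYP2D6 converts a proluciferin substrate to luciferin in an NADPH-driven reaction lasting 1 h at room temperature. Light output, proportional to CYP2D6 activity, reflects interference by test chemicals.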

Experiment [19] addresses Nuclear receptor subfamily 1 group I member 2 (Homo sapiens) (UniProt O75469). Nature of the experiment: Human pregnane X receptor (PXR) activation by small molecules, qHTS assay (AID 1346985). Note: nearly all actives have a fitted effect of over 40% in size. The gist of the method:
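DPX-2 cells (HepG2 co-transfected with a PXR response element and a CYP3A4-promoter luciferase construct) were seeded at 2,000 per well, rested 5 hr at 37C, then exposed to DMSO-dissolved compounds for 24 hr. Activation was read as luciferase luminescence.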

Values without a mark were called inactive. Inconclusive results are not listed. Active and inactive are the calls of the source. Unless noted, calls come from the whole dose curve; as a rule, active = well fitted curve in the direction sought with a large enough effect in the repeat runs; inconclusive = weak or mixed curves; inactive = no such curve, though single readings can be large; an effect the other way counts as inactive or inconclusive.
% is set by controls: 0 for no effect and ±100 for the full control effect.

Cytochrome P450 3A4 (Homo sapiens), sequence (P08684 whole entry, looked up): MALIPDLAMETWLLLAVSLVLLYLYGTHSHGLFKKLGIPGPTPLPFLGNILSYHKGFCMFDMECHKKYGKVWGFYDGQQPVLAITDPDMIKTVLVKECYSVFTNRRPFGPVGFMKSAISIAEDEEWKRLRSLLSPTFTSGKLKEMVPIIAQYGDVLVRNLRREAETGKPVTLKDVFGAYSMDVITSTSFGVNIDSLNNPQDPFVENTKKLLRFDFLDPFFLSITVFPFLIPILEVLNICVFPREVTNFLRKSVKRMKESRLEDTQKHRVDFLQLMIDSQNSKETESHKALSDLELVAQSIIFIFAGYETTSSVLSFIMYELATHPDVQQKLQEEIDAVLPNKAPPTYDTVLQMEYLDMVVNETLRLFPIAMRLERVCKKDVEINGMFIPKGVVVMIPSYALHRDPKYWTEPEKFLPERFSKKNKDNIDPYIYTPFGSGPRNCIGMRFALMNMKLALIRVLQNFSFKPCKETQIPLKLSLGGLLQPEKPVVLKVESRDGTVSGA
Cytochrome P450 1A2 (Homo sapiens), sequence (P05177 whole entry, looked up): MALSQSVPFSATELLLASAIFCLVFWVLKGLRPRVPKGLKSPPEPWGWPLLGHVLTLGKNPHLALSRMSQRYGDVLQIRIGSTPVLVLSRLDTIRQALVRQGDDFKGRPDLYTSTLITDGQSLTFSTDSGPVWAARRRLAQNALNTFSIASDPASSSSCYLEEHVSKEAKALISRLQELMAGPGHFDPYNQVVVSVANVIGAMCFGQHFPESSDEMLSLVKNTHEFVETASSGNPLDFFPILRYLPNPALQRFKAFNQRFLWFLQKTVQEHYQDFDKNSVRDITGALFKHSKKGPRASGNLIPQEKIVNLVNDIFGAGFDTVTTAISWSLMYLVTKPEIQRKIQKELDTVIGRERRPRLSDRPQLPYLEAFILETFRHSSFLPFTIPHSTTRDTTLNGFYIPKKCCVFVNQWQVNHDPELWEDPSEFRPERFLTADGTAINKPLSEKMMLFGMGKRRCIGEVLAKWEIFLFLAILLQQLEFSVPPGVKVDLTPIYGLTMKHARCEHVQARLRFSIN
Cytochrome P450 2C9 (Homo sapiens), sequence (P11712 whole entry, looked up): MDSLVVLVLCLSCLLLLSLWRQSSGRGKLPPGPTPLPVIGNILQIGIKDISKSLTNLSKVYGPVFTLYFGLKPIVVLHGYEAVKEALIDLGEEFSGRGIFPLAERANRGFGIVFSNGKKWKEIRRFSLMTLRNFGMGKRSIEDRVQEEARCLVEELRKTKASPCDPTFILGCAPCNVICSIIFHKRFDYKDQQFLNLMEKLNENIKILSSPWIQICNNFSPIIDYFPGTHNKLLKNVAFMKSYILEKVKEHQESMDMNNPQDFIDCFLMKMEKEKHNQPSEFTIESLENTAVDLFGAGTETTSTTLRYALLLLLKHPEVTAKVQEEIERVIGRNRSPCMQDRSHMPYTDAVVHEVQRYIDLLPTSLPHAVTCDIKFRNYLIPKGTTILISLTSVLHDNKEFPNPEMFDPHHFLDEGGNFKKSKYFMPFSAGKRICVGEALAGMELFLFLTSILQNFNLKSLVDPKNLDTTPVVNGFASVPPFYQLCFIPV
Voltage-gated inwardly rectifying potassium channel KCNH2 (Homo sapiens), sequence (Q12809 whole entry, looked up): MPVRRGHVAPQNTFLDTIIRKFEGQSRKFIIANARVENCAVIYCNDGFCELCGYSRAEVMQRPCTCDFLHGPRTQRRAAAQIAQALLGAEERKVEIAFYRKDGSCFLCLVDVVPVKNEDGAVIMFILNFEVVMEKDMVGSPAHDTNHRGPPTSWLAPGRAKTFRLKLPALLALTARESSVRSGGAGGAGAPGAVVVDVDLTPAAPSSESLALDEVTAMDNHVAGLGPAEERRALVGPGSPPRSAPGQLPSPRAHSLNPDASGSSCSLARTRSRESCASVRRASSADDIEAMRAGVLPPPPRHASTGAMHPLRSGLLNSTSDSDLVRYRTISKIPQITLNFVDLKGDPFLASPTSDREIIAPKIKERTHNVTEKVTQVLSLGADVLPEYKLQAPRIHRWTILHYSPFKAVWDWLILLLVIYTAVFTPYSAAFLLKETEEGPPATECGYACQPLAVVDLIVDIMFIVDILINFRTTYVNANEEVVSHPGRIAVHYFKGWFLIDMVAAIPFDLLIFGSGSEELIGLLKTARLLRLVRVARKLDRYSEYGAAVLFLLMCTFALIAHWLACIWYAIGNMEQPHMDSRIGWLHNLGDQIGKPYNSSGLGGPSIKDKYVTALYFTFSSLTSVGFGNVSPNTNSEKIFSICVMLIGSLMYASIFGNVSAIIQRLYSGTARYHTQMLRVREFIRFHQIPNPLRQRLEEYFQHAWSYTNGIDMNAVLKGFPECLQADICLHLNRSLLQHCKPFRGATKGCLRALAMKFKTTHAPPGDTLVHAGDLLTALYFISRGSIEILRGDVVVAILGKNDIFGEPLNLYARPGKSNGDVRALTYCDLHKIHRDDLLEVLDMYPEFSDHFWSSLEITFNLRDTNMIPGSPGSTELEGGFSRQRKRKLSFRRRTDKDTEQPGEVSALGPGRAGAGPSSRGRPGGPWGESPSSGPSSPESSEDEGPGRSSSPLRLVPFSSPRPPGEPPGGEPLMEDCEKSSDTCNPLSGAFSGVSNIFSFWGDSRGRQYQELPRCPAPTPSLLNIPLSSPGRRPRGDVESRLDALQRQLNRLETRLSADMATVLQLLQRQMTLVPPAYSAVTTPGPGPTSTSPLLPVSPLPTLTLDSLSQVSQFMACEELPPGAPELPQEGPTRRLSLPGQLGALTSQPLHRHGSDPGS
Cytochrome P450 2D6 (Homo sapiens), sequence (P10635 whole entry, looked up): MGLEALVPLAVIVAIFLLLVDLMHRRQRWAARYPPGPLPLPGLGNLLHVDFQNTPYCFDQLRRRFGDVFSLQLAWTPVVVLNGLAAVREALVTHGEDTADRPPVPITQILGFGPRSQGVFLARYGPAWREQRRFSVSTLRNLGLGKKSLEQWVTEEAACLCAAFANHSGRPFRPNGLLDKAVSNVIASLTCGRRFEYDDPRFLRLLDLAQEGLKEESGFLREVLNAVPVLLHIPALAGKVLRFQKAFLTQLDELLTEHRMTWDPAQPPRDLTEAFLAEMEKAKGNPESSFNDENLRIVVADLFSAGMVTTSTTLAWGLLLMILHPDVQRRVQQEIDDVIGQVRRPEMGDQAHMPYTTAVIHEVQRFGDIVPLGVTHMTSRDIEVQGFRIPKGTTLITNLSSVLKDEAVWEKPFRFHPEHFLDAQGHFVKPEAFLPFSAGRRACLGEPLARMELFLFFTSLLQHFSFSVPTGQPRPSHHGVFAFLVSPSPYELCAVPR
Nuclear receptor subfamily 1 group I member 2 (Rattus norvegicus), sequence (Q9R1A7 whole entry, looked up): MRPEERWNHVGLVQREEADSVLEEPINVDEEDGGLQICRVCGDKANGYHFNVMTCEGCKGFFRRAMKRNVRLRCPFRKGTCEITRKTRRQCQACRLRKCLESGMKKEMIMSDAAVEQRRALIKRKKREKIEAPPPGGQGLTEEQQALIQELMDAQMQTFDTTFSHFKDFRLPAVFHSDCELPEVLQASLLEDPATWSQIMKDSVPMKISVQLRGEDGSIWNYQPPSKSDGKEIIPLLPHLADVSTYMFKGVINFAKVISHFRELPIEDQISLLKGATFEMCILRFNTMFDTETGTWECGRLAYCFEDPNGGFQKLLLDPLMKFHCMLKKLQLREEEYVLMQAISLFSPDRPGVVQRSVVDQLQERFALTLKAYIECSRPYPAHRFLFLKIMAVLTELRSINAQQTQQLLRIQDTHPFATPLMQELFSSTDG

On to `Cc1ncc([N+](=O)[O-])n1CC(C)O` (stereo not given), for which the outcome in [1], in experiment [2], in experiment [3], in [4], in [5] and in experiment [6] was inactive. In addition, the molecule was called inactive in [7] and in [8]. Also, the Potency entry in experiment [9], in [11], in experiment [12], in [13], in experiment [14] and in [15] was “inactive” each time. The Potency result in experiment [16] was “inactive”. Further, the max activation in [10] is -2.68%.

Consider `c1ccc(B(c2ccccc2)c2ccccc2)cc1`, for which the call in [1], in experiment [2], in experiment [3], in experiment [4], in [5] and in experiment [6] was inactive. In addition, the call in [7] was inactive. Further, the Potency result in [17] and in experiment [15] was “inactive” throughout. For the same molecule, the Potency was 30.6 µM (active) in experiment [9]; 31.7 µM (active) in experiment [18]; 17.8 µM (active) in experiment [12]; 31.7 µM (active) in [13]; 22.4 µM (active) in experiment [14]; 35.5 µM (active) in experiment [16].

On to `CC(=O)Nc1ccc(OC(=O)c2ccccc2OC(C)=O)cc1`, for which the outcome in experiment [1], in [2], in [3], in [4], in experiment [5] and in [6] was inactive. In experiment [8], the molecule was classed as inactive. Besides, the Potency result in experiment [17], in experiment [9], in experiment [11], in experiment [19], in [12] and in [13] was “inactive” in each case. For the same molecule, the Potency result in experiment [15] and in [16] was “inactive” in each case. Moreover, the max activation in [10] was 1.26%.

As to `COc1cc(OC)nc(O[C@H](C(=O)O)C(OC)(c2ccccc2)c2ccccc2)n1`, the result in experiment [1], in experiment [2], in experiment [3], in [4], in [5] and in experiment [6] was inactive. Moreover, the call in [8] was inactive. The Potency entry in [17], in [9], in [18], in experiment [14], in experiment [15] and in [16] was “inactive” in each case.

`CCOc1ccccc1OCC1CNCCO1` (stereo not given): the molecule was classed as inactive in [1], in [2], in experiment [3], in [4], in experiment [5] and in experiment [6]. Also, the call in experiment [8] was inactive. For the same molecule, the Potency entry in experiment [17], in experiment [9], in [12], in [13] and in [15] was “inactive” each time. In experiment [14], the Potency is 0.575 µM (active).

Regarding `COC(=O)/C=C\C(=O)O`, the molecule was classed as inactive in experiment [1], in experiment [2], in experiment [3], in experiment [4], in experiment [5] and in experiment [6]. The outcome in experiment [8] was inactive. The Potency result in [17], in experiment [9], in experiment [18], in experiment [12], in [13] and in [14] was “inactive” throughout. The Potency entry in experiment [15] and in experiment [16] was “inactive” throughout.

For the molecule `CC(C)NC(=O)c1ccc(C=O)cc1`, the molecule was classed as inactive in experiment [1], in experiment [2], in [3], in [4], in experiment [5] and in experiment [6]. Moreover, the molecule was called inactive in [7] and in experiment [8]. In addition, the Potency entry in experiment [9], in experiment [18], in [12], in experiment [13], in experiment [15] and in experiment [16] was “inactive” in each case. Also, in experiment [14], the Potency is 34.7 µM (active).

For `COS(=O)(=O)O`, the call in experiment [1], in experiment [2], in [3], in experiment [4], in experiment [5] and in experiment [6] was inactive. Besides, the molecule was classed as inactive in experiment [7] and in experiment [8]. Besides, the Potency result in experiment [9], in experiment [18], in experiment [12], in experiment [13], in experiment [15] and in [16] was “inactive” each time.

Turning to `Cc1cc(C)c(C(=O)O)c(C)c1`, the molecule was classed as inactive in [1], in experiment [2], in experiment [3], in experiment [4], in [5] and in experiment [6]. The outcome in experiment [8] was inactive. The Potency entry in experiment [17], in experiment [9], in experiment [13], in experiment [15] and in experiment [16] was “inactive” in each case. Also, the Potency in [14] is 39.9 µM (active).
